Source: PubChem BioAssay (National Center for Advancing Translational Sciences (NCATS))
Pf growth 48h – Primary qHTS for delayed death inhibitors of the malarial parasite plastid, 48 hour incubation; Potency, µM (top dose mostly 28.7 µM), hits mostly inhibitors; P. falciparum luciferase growth in erythrocytes, 48 h; hit rate 5.9% among 310,000
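In quantitative HTS format, infected erythrocytes bearing luciferase-reporter parasites were treated for a single generation at 37 C. Luminescence after adding detection reagent served as the growth measure.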
Pf growth 96h – Primary qHTS for delayed death inhibitors of the malarial parasite plastid, 96 hour incubation. P. falciparum luciferase reporter growth, 96 h. Potency, µM (titrated, usually from 28.7 µM), hits mostly inhibitors. hit rate 6.9% among 320,000
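Cell-based qHTS: luciferase-tagged P. falciparum in erythrocytes (2% hematocrit, 0.05% parasitemia final) incubated with compounds for 96 hours, 37 C, 5% CO2; luciferase detection reagent then added and luminescence measured.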
NS1 inh – qHTS Assay for Inhibitors of Influenza NS1 Protein Function; Potency, µM (doses to about 46.1 µM); hit rate 0.4% among 270,000; AID 2326, 2010; calls by dose curve; also: actives are rising curves; nearly all actives have a fitted effect of over 50% in size
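Read-out: OD600 growth recovery of NS1-expressing budding yeast. Cells grown overnight at 30C in -URA glucose medium, washed, resuspended and diluted 1:100 in 2% galactose assay medium, pH 6.0. Same strain lacking NS1 served as positive control.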
SARS PLP yeast – qHTS of Yeast-based Assay for SARS-CoV PLP | S. cerevisiae expressing SARS-CoV PLpro, growth rescue | Potency, µM (doses to about 32.9 µM), hits mostly activators | hit rate 0.19% among 330,000; calls by dose curve; also: nearly all actives have a fitted effect of over 55% in size
Hits are given with their value; – = inactive; ? = inconclusive; · = no result given; [ ] = dose if it differs, or a comment. Hits are enriched below; roughly 10% of the tested compounds scored in any of these assays. Unless noted, calls follow the shape of the dose curve; as a rule, active = well fitted inhibition curve with a large enough effect; inconclusive = small, poorly fitted or top-dose-only effect, or another doubt; inactive = no such curve, though single readings can be large or run the other way.

SMILES	Pf growth 48h	Pf growth 96h	NS1 inh	SARS PLP yeast
COC(=O)CC[C@@H](C)[C@@H]1CC[C@@H]2[C@@H]3CC[C@H]4C[C@@H](O)CC[C@@]4(C)[C@@H]3CC[C@]21C	·	·	–	·
Cc1cccc(CN2CCCC(C(=O)c3ccc(C(F)(F)F)cc3)C2)n1 (stereo unspecified)	2.3µM	12µM	–	–
COc1c(OC(C)=O)ccc(/C=C/c2ccc3cccc(OC)c3n2)c1[N+](=O)[O-]	?	?	–	–
Cc1ccc(-c2cc(C(F)F)n3ncc(C(=O)N4CCN5CCCC5C4)c3n2)cc1 (stereo unspecified)	11.7µM	·	–	–
Cc1cc(C)nc(-n2nc(C)cc2NC(=O)CN2CCc3ccccc3C2)n1	4.15µM	–	–	–
Cn1c(=O)c2c(nc(NCc3ccccc3)n2C)n(C)c1=O	–	·	–	–
CN(C)c1ccc(C(CNS(=O)(=O)c2ccc3ccccc3c2)N2CCOCC2)cc1 (stereo unspecified)	?	–	·	–
CCc1cc(SC#N)cc(CC)c1NC(=O)CCl	10µM	?	?	?
CC1(C)CC(=O)C2=C(C1)N1C(=C(C#N)C2c2ccccc2Cl)N=C(N)c2ccccc21 (stereo unspecified)	13.1µM	–	–	–
Cc1nn(-c2ccccc2)c(Cl)c1C(=O)OCC(=O)N(C)c1c(N)n(Cc2ccccc2)c(=O)[nH]c1=O	–	?	·	–
COc1cc(-c2nc3cc(C)ccn3c2NC2CCCCC2)ccc1-c1ccc(C(C)=O)cc1	5.2µM	10µM	·	–
CC(=O)Nc1cccc(NC(=O)CSc2nnnn2Cc2ccccc2)c1	–	5.9µM	–	–
CN(c1ccccc1)S(=O)(=O)c1cccc(NC(=O)CC(C)(C)C)c1	–	11.7µM	–	–
CCC(=O)Nc1ccc(N2CCN(C(=O)c3cccs3)CC2)cc1	–	–	–	–
Nc1ncnc2c1ncn2C[C@@H](O)C(=O)O	·	·	–	·
COC(=O)C1=C(C)N=C2SC(C#N)=C(N)N2C1c1ccc(OCc2ccccc2)cc1 (stereo unspecified)	·	12µM	–	–
CCCN1CCC(=O)N([C@H](CSc2ccc(OC)cc2)Cc2ccccc2)CC1	10µM	2.9µM	–	–
CNC(=O)c1ccc(Nc2nnc(-c3ccc(C)c(S(=O)(=O)NCC4CCCO4)c3)c3ccccc23)cc1 (stereo unspecified)	5.2µM	?	–	–
CC(=O)CN1C(=O)NC(c2ccccc2)(c2ccccc2)C1=O	–	–	–	–
CC(C)CC(=O)Nc1c2c(nn1-c1cccc(Cl)c1)CS(=O)(=O)C2	–	–	–	–
COc1ccc(C(=O)NNC(=O)CSc2nnc(C3CC3)n2C)cc1	–	–	–	–
c1nc(NCCN2CCOCC2)c2sc3nc(N4CCOCC4)c4c(c3c2n1)CCC4	7.38µM	·	–	–
Cc1ccc(Oc2ccc(NS(=O)(=O)c3cccc(C(=O)O)c3)cc2)cc1	·	·	·	–
CC1CCCC(NC(=O)CSc2nncs2)C1C (stereo unspecified)	–	–	·	–
COc1ccccc1CNC(=O)CN1C(=O)NC2(CCCc3sccc32)C1=O (stereo unspecified)	–	–	·	–
SMILES	Pf growth 48h	Pf growth 96h	NS1 inh	SARS PLP yeast
O=C(COc1ccc([N+](=O)[O-])cc1)Nc1ccncc1	–[5.75 µM]	?	·	–
Cc1occc1C(=O)N1CCN(c2ccccc2)CC1	–	–	–	–
O=C(Nc1ccccc1)/C(=C/c1ccc(F)cc1)NC(=O)c1ccco1	–	–	–	–
CC(=O)Nc1ccc(Nc2nnc(-c3ccc(O)cc3)c3ccccc23)cc1	–	–	–	–
O=C(N[C@H](C(=O)O)c1ccccc1)C1CCC(Cn2cnc3ccccc3c2=O)CC1 (stereo partly specified)	–	–	–	–
Cc1cccc2c(=O)c(C(=O)NCCc3ccccc3)c[nH]c12	–	4.7µM	–	–
COC(=O)C/C=C/N(Cc1ccccc1OC)S(=O)(=O)CCl	·	·	·	–
CC(c1ccccc1)n1c(N2CCN(C)CC2)nc2c1c(=O)[nH]c(=O)n2C (stereo unspecified)	–	–	–	–
O=C(O)c1ccc(NC(=O)c2cn(-c3ccccc3)nc2-c2cccc(Cl)c2)cc1	–	11.7µM	–	–
CCOc1ccc(OCC)c(NC(=O)C2CCCN(C(=O)c3ccc(Cl)cc3)C2)c1 (stereo unspecified)	?	9.3µM	·	–
CCCCNc1c(-c2ccc(OC)c(SC3CCCCC3)c2)nc2ccc(Cl)cn12	·	·	·	–
O=C(CCN1C(=O)/C(=C\c2cccc(Br)c2)SC1=S)N1CCOCC1	–	?	–	–
CC(C)(CNC(=O)CCC1CCCC1)CNC(=O)CCC1CCCC1	?	10µM	–	–
[N-]=[N+]=CC(=O)CC[C@H](N)C(=O)O	·	·	–	·
O=C(C1CCC(=O)N(C2CCCC2)C1)N1CCN(c2ccccc2Cl)CC1 (stereo unspecified)	–	–	–	–
CCCC(=O)N(Cc1cc(=O)[nH]c2ccccc12)c1cccc(C)c1	12µM	8.3µM	–	–
O=C(CCn1cccc1)Nc1cccc(F)c1	–	12µM	–	–
COc1ccc(-c2c(-c3ccc(OCC(=O)NN)cc3O)n[nH]c2C(F)(F)F)cc1	9.28µM	9.28µM	?	–
CN=C(C)/C(C(=O)OC)=C(/O)c1c(F)cccc1F	–	–	–	–
Nc1c(C(=O)NCCN2CCOCC2)c2nc3ccccc3nc2n1Cc1ccco1	9.28µM	?	–	–
CC(=O)Nc1scc(-c2ccccc2)[n+]1-c1ccc(C)cc1	–	–	·	–
CCOc1ccc(CCNC(=O)c2cccc(S(=O)(=O)N3CCCCC3)c2)cc1OCC	14.7µM	?	·	–
O=C(Nc1ccc(N2CCCCCC2)cc1)c1ccc[nH]1	–	–	·	–
N=C1S/C(=C\c2cccc3ccccc23)C(=O)N1c1ccc(F)cc1	12µM	–	–	–
CCOC(=O)C1=C(C)NC(SCC(=O)OC)=C(C#N)C1c1ccc(C(=O)OC)cc1 (stereo unspecified)	?	–	–	–
COc1ccc(CNc2ccc3c(c2)ncn3-c2ccccc2OC)cc1	14.7µM	13.1µM	–	–
CCOC(=O)NC(=O)CSc1ccc(S(=O)(=O)N(C)C2CCCCC2)cn1	6.6µM	13µM	·	–
CC1(CCc2ccc3c(c2)OCO3)NCCc2c1[nH]c1ccccc21 (stereo unspecified)	10µM	?	–	–
COc1ccc(NC(=O)Nc2ccc(F)c(F)c2)c(OC)c1	?	–	–	–
